Assay results published in PubChem BioAssay (NCI).
This is part of a sample that, as a whole, favours compounds with a hit. Of some 83,000 tested, about 20% had one in any assay.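 Activity criterion: percent growth below 10, measured after cells in 96-well plates were exposed to a single compound concentration for 48 hours.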 Values without a mark were called inactive. Active and inactive are the calls of the source.

Key:
Experiment in all cases: NCI-60 one-dose screen, 48 h (100 = growth as untreated, 0 = no growth, -100 = all killed)
Conditions in all cases: 10 µM unless noted
HCT-15 colon = system: HCT-15 colon
HT29 colon = system: HT29 colon
SNB-75 CNS = system: SNB-75 CNS
SNB-19 CNS = system: SNB-19 CNS
U251 CNS = system: U251 CNS
PC-3 prostate = system: PC-3 prostate
SK-MEL-5 melanoma = system: SK-MEL-5 melanoma
UACC-62 melanoma = system: UACC-62 melanoma
SK-MEL-28 melanoma = system: SK-MEL-28 melanoma
SK-MEL-2 melanoma = system: SK-MEL-2 melanoma
EKVX NSCLC = system: EKVX NSCLC
SN12C renal = system: SN12C renal
UO-31 renal = system: UO-31 renal
TK-10 renal = system: TK-10 renal
ACHN renal = system: ACHN renal
CAKI-1 renal = system: CAKI-1 renal
A498 renal = system: A498 renal
CCRF-CEM leukemia = system: CCRF-CEM leukemia
MOLT-4 leukemia = system: MOLT-4 leukemia

| SMILES | growth (HCT-15 colon) | growth (HT29 colon) | growth (SNB-75 CNS) | growth (SNB-19 CNS) | growth (U251 CNS) | growth (PC-3 prostate) | growth (SK-MEL-5 melanoma) | growth (UACC-62 melanoma) | growth (SK-MEL-28 melanoma) | growth (SK-MEL-2 melanoma) | growth (EKVX NSCLC) | growth (SN12C renal) | growth (UO-31 renal) | growth (TK-10 renal) | growth (ACHN renal) | growth (CAKI-1 renal) | growth (A498 renal) [%] | growth (CCRF-CEM leukemia) | growth (MOLT-4 leukemia) |
| --- | --- | --- | --- | --- | --- | --- | --- | --- | --- | --- | --- | --- | --- | --- | --- | --- | --- | --- | --- |
| CSc1ccc(C(=O)Nc2ccc3nnn(/C(C#N)=C/c4ccccn4)c3c2)cc1 | -41.8% (active) | -86.6% (active) | 55.9% | -3.44% (active) | -78.2% (active) | 7.72% (active) | -57.2% (active) | -51.3% (active) | -50.2% (active) | -82% (active) | -86.4% (active) | -4.37% (active) | -100% (active) | -74% (active) | -93.2% (active) | 4.99% (active) | 59.3 | 12.6% | 12.1% |
| Cc1cc2nc3c4ccccc4n(CCNCCN(C)C)c3nc2cc1C | 8.66% (active) | -40.1% (active) | 43.4% | 35.3% | 36.5% | 18.2% | -88.9% (active) | -87.8% (active) | -68.4% (active) | 25.4% | 73.2% | 25.3% | -16.5% (active) | 54.5% | 11% | 14.1% | 75.4 | 21.7% | 4.83% (active) |
| O=C(N=Nc1c(O)[nH]c2ccc(Cl)cc12)c1ccc2nc(-c3ccccc3)[nH]c2c1 | 95.4% | 57.4% | 91.7% | -52.5% (active) | -71.3% (active) | 51.1% | 94.3% | 21.7% | 44.3% | 43.4% | 92.4% | 42% | 78.8% | 143% | 68.4% | 89.3% | 137 | 41.7% | 27.3% |
| COc1cc2c(c(OC)c1OC)C(=O)CC(c1cccc(NC(=O)c3cc(NC(=O)[C@H](C)N)ccc3Cl)c1)O2 (some centres undefined) | 24.5% | 59.5% | 76.1% | 67.1% | 20.9% | 22% | 24.9% | 34% | 63% | 33.5% | 48.4% | 51.8% | 46.4% | 101% | 50.4% | 51.5% | 80.7 | 12.4% | 8.42% (active) |
| COc1ccc2cc([C@H](C)C(=O)N/N=C/c3ccc(Br)cc3)ccc2c1 | 101% | 106% | 71.4% | 98.8% | 100% | 106% | 99.9% | 95.6% | 108% | 109% | 94.2% | 97.2% | 83.3% | 101% | 106% | 87.2% | 107 | 101% | 86.6% |
| COc1cc(C2CC(c3cc(OC)c(OC)c(OC)c3)=NN2C(C)=O)ccc1OCc1ccccc1 (centres undefined) | 34.6% | 38% | 49.3% | 52.2% | 44.3% | 9.84% (active) | 9.77% (active) | 24% | 42.1% | 21.3% | 32.6% | 41.1% | 8.63% (active) | 32.1% | 28.2% | 29% | 55.1 | 40.2% | 8.79% (active) |
| COc1ccc(NC(=O)c2sc3nc(C(C)C)ccc3c2N)cc1 | 69.5% | 73.6% | 104% | 91.4% | 84.6% | 71.7% | 44.6% | 85.6% | 94% | 97.5% | 43.2% | 74.1% | 72.5% | 93.1% | 81.2% | 80.7% | 84.4 | 54.6% | 67.5% |
| COc1ccc(-c2cc(C(=O)NCc3ccccc3)nn2-c2ccc(S(C)(=O)=O)cc2)cc1OC | 108% | 102% | 62.5% | 95.2% | 99.2% | 110% | 97.1% | 111% | 134% | 119% | 97.5% | 88.1% | 77% | 106% | 104% | 87.1% | 99.9 | 101% | -4.09% (active) |
| Cc1ccc(NCC(=O)Cn2cc(COc3ccc(C=Nc4cnc5ccccc5c4)cc3)nn2)cc1 | 112% | 116% | 111% | 97.9% | 101% | 106% | 102% | 97.8% | 112% | 136% | 106% | 99.9% | 90.1% | 109% | 107% | 97% | 124 | 102% | 108% |
| O=C(/C=C/c1ccc(O)c(O)c1)NC1CCOC1O (centres undefined) | 94.6% | 113% | 91.6% | 98.8% | 95.4% | 95.4% | 103% | 104% | 107% | 113% | 97.1% | 96.4% | 80.4% | 109% | 104% | 92.9% | 109 | 96.4% | 96.3% |
| O=C(NNc1ccccc1)n1c(=O)c2ccccc2c(=O)n1-c1ccccc1 | 91.4% | 98.8% | 80.3% | 94.6% | 94.1% | 92.6% | 101% | 91.2% | 104% | 117% | 91.3% | 85.9% | 81.5% | 95% | 93.7% | 77.2% | 101 | 99.5% | 91.3% |
| Cn1cc(-c2cc(N)n3nc(-c4cn(C)c5ccc(Cl)cc45)cc3n2)c2ccccc21 | 100% | 105% | 89% | 108% | 103% | 110% | 98.5% | 98.2% | 97.4% | 114% | 104% | 108% | 107% | 79.3% | 100% | 95.4% | 101 | 115% | 104% |
| N#Cc1c(-c2ccc(Br)cc2)nc2n[nH]c(-c3ccc(Br)cc3)c2c1-c1ccc(C(F)(F)F)cc1 | 5.75% (active) | 20.6% | -3.08% (active) | 20.5% | 20.7% | 14.5% | 14.3% | 0.103% (active) | 49.5% | -37.7% (active) | 5.95% (active) | 19.2% | 11.9% | 70% | 13.1% | 2.69% (active) | 92.3 | 13.9% | 4.06% (active) |
| N#Cc1ccc(C(=O)Nn2c(N)cc3ccccc3c2=O)cc1 | 103% | 103% | 111% | 94.6% | 98% | 94.6% | 99.4% | 86.1% | 104% | 104% | 85.8% | 89.9% | 64.9% | 119% | 92.9% | 78% | 113 | 94.7% | 84.6% |
| C=C1CC[C@@H]2[C@]3(C)COC(c4cn[nH]c4-c4ccccc4)O[C@@H]3CC[C@@]2(C)[C@@H]1C/C=C1/C(=O)OCC1O (some centres undefined) | -81% (active) | -79% (active) | 105% | 45.3% | -18.6% (active) | 33.3% | -77.2% (active) | -12.7% (active) | -55.2% (active) | 73.8% | -45.2% (active) | 21.9% | -0.824% (active) | -8.55% (active) | 11% | 11.4% | 137 | 2.72% (active) | 4.6% (active) |
| O=C(Nc1cccc(-n2cnc3cc(-c4ccc(O)cc4)ccc32)c1)C1CC1 | 11.9% | 8.01% (active) | -5.51% (active) | 32.9% | 9.54% (active) | 47% | 7.19% (active) | 38.5% | 54.3% | 58.4% | 44.4% | 24.9% | 23.4% | 67.4% | 15.4% | 26.2% | 78.2 | 25.6% | 12.7% |
